Experimental data reported in PubChem BioAssay AID1159580 (chemical genetic matrix, 2015).
The campaign covered roughly 5,500 compounds. About 2,000 (36%) were called active. Inconclusive results (about 18%) are left out. Cut-off read from the data, not from the text of the source: active = normalized growth mostly below about 0.91 (no sharp cut-off); inconclusive = no clear call, values can overlap the other calls; inactive = mostly above about 0.92. Some of the results follow.

Assay: chemical genetic growth profiling, strain panel (AID 1159580);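 note: tested at 20 µM; growth read once vehicle control cultures reached saturation at 30 °C; 1 = growth at the plate median or of vehicle wells; lower values mean less growth of the strain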
Conditions: growth OD
[1] = S. cerevisiae deletion strains, locus YAL013W, strain DEP1, stronger effect = lower value
[2] = S. cerevisiae deletion strains, locus YDR150W, strain NUM1, stronger effect = lower value
[3] = S. cerevisiae deletion strains, locus YJL095W, strain BCK1, stronger effect = lower value
[4] = S. cerevisiae deletion strains, locus YMR307W, strain GAS1, stronger effect = lower value
[5] = S. cerevisiae deletion strains, locus YPL241C, strain CIN2, stronger effect = lower value
[6] = S. cerevisiae deletion strains, locus YAL040C, strain CLN3, stronger effect = lower value
[7] = S. cerevisiae deletion strains, locus YDR363W, strain ESC2, stronger effect = lower value
[8] = S. cerevisiae deletion strains, locus YER002W, strain NOP16, stronger effect = lower value
[9] = S. cerevisiae deletion strains, locus YNL175C, strain NOP13, stronger effect = lower value
[10] = S. cerevisiae deletion strains, locus YNL197C, strain WHI3, stronger effect = lower value
[11] = S. cerevisiae deletion strains, locus YNL224C, strain SQS1, stronger effect = lower value
[12] = S. cerevisiae deletion strains, locus YOR083W, strain WHI5 (second series), stronger effect = lower value

Measured: normalized growth

CC1(C)C(=O)[C@@H]2O[C@@H]2[C@@]2(C)C1CC(=O)[C@]1(C)C2CC[C@@]2(C)[C@H](c3ccoc3)OC(=O)[C@H]3O[C@]321 (some centres undefined)
inactive: [1] 0.99 | S. cerevisiae deletion strains, locus YBR021W, strain FUR4, stronger effect = lower value 1.04 | S. cerevisiae deletion strains, locus YBR229C, strain ROT2, stronger effect = lower value 0.984 | S. cerevisiae deletion strains, locus YCL029C, strain bik1, stronger effect = lower value 0.976 | S. cerevisiae deletion strains, locus YDL035C, strain GPR1, stronger effect = lower value 0.992 | S. cerevisiae deletion strains, locus YDL074C, strain BRE1, stronger effect = lower value 0.955 | S. cerevisiae deletion strains, locus YDL101C, strain DUN1, stronger effect = lower value 0.978 | S. cerevisiae deletion strains, locus YDL134C, strain PPH21, stronger effect = lower value 0.967 | S. cerevisiae deletion strains, locus YDL185W, strain tfp1, stronger effect = lower value 0.951 | S. cerevisiae deletion strains, locus YDL192W, strain arf1, stronger effect = lower value 0.979 | S. cerevisiae deletion strains, locus YDR101C, strain arx1, stronger effect = lower value 0.985 | [2] 0.991 | S. cerevisiae deletion strains, locus YDR162C, strain NBP2, stronger effect = lower value 0.943 | S. cerevisiae deletion strains, locus YDR318W, strain mcm21, stronger effect = lower value 0.984 | S. cerevisiae deletion strains, locus YDR388W, stronger effect = lower value 0.985 | S. cerevisiae deletion strains, locus YDR502C, strain sam2, stronger effect = lower value 0.969 | S. cerevisiae deletion strains, locus YEL061C, strain CIN8, stronger effect = lower value 0.994 | S. cerevisiae deletion strains, locus YER110C, stronger effect = lower value 0.98 | S. cerevisiae deletion strains, locus YER155C, strain BEM2, stronger effect = lower value 0.994 | S. cerevisiae deletion strains, locus YER167W, strain BCK2, stronger effect = lower value 0.991 | S. cerevisiae deletion strains, locus YGL078C, strain dbp3, stronger effect = lower value 0.966 | S. cerevisiae deletion strains, locus YGL086W, strain mad1, stronger effect = lower value 0.995 | S. cerevisiae deletion strains, locus YGL248W, strain PDE1, stronger effect = lower value 0.949 | S. cerevisiae deletion strains, locus YGR135W, strain pre9, stronger effect = lower value 0.968 | S. cerevisiae deletion strains, locus YGR252W, strain gcn5, stronger effect = lower value 0.962 | S. cerevisiae deletion strains, locus YHR079C, strain IRE1 (second series), stronger effect = lower value 0.987 | S. cerevisiae deletion strains, locus YHR094C, strain hxt1, stronger effect = lower value 0.981 | S. cerevisiae deletion strains, locus YHR129C, strain ARP1, stronger effect = lower value 0.988 | S. cerevisiae deletion strains, locus YHR200W, strain rpn10, stronger effect = lower value 0.988 | S. cerevisiae deletion strains, locus YIL066C, strain RNR3, stronger effect = lower value 0.987 | S. cerevisiae deletion strains, locus YIL073C, strain SPO22, stronger effect = lower value 0.96 | S. cerevisiae deletion strains, locus YIL125W, strain kgd1, stronger effect = lower value 0.943 | S. cerevisiae deletion strains, locus YIR030C, strain dcg1, stronger effect = lower value 0.975 | [3] 0.946 | S. cerevisiae deletion strains, locus YJL134W, strain LCB3, stronger effect = lower value 0.988 | S. cerevisiae deletion strains, locus YJL168C, strain set2, stronger effect = lower value 0.989 | S. cerevisiae deletion strains, locus YJL187C, strain SWE1 (second series), stronger effect = lower value 0.977 | S. cerevisiae deletion strains, locus YJR043C, strain POL32, stronger effect = lower value 0.991 | S. cerevisiae deletion strains, locus YKL009W, strain mrt4, stronger effect = lower value 0.971 | S. cerevisiae deletion strains, locus YKL068W, stronger effect = lower value 0.973 | S. cerevisiae deletion strains, locus YKL085W, strain MDH1 (second series), stronger effect = lower value 0.981 | S. cerevisiae deletion strains, locus YKL085W, strain MDH1, stronger effect = lower value 0.981 | S. cerevisiae deletion strains, locus YKR001C, strain vps1, stronger effect = lower value 0.957 | S. cerevisiae deletion strains, locus YLR039C, strain RIC1, stronger effect = lower value 0.951 | S. cerevisiae deletion strains, locus YLR058C, strain SHM2, stronger effect = lower value 0.988 | S. cerevisiae deletion strains, locus YLR102C, strain apc9, stronger effect = lower value 0.975 | S. cerevisiae deletion strains, locus YLR262C, strain YPT6, stronger effect = lower value 0.912 | S. cerevisiae deletion strains, locus YLR268W, strain sec22, stronger effect = lower value 0.997 | S. cerevisiae deletion strains, locus YLR330W, strain CHS5, stronger effect = lower value 0.99 | S. cerevisiae deletion strains, locus YLR342W, strain FKS1 (second series), stronger effect = lower value 1.03 | S. cerevisiae deletion strains, locus YLR371W, strain rom2, stronger effect = lower value 0.962 | S. cerevisiae deletion strains, locus YLR418C, strain cdc73, stronger effect = lower value 0.904 | S. cerevisiae deletion strains, locus YML016C, strain PPZ1, stronger effect = lower value 0.984 | S. cerevisiae deletion strains, locus YML032C, strain rad52, stronger effect = lower value 0.992 | S. cerevisiae deletion strains, locus YML124C, strain tub3, stronger effect = lower value 0.97 | S. cerevisiae deletion strains, locus YMR078C, strain ctf18, stronger effect = lower value 0.955 | S. cerevisiae deletion strains, locus YMR223W, strain ubp8, stronger effect = lower value 0.973 | [4] 1.05 | S. cerevisiae deletion strains, locus YNL067W, strain RPL9B, stronger effect = lower value 0.957 | S. cerevisiae deletion strains, locus YNL233W, strain BNI4, stronger effect = lower value 0.964 | S. cerevisiae deletion strains, locus YNL250W, strain rad50, stronger effect = lower value 0.96 | S. cerevisiae deletion strains, locus YNL271C, strain bni1, stronger effect = lower value 0.973 | S. cerevisiae deletion strains, locus YNL298W, strain CLA4, stronger effect = lower value 0.967 | S. cerevisiae deletion strains, locus YNL307C, strain MCK1, stronger effect = lower value 0.982 | S. cerevisiae deletion strains, locus YNR052C, strain pop2, stronger effect = lower value 0.977 | S. cerevisiae deletion strains, locus YOL006C, strain TOP1, stronger effect = lower value 0.895 | S. cerevisiae deletion strains, locus YOL012C, strain htz1 0.769 | S. cerevisiae deletion strains, locus YOL147C, strain pex11, stronger effect = lower value 0.988 | S. cerevisiae deletion strains, locus YOR061W, strain CKA2, stronger effect = lower value 0.977 | S. cerevisiae deletion strains, locus YOR069W, strain VPS5, stronger effect = lower value 0.985 | S. cerevisiae deletion strains, locus YOR136W, strain idh2, stronger effect = lower value 0.995 | S. cerevisiae deletion strains, locus YOR144C, strain elg1, stronger effect = lower value 0.983 | S. cerevisiae deletion strains, locus YOR184W, strain ser1, stronger effect = lower value 0.982 | S. cerevisiae deletion strains, locus YOR316C, strain cot1, stronger effect = lower value 0.973 | [5] 0.977 | S. cerevisiae deletion strains, locus YPR119W, strain clb2, stronger effect = lower value 0.986 | S. cerevisiae deletion strains, locus YPR141C, strain kar3, stronger effect = lower value 0.964 | S. cerevisiae deletion strains, locus YPR163C, strain tif3, stronger effect = lower value 0.995 | S. cerevisiae deletion strains, locus YPR167C, strain met16, stronger effect = lower value 0.985 | S. cerevisiae deletion strains, strain wtn01, stronger effect = lower value 0.978 | S. cerevisiae strains, strain wild type, stronger effect = lower value 1.01

Cc1nc(N=Nc2ccc(S(=O)(=O)O)cc2S(=O)(=O)O)c(COP(=O)(O)O)c(C=O)c1O
inactive: [6] 1 | S. cerevisiae deletion strains, locus YCL061C, strain MRC1 (second series), stronger effect = lower value 1 | [2] 1.01 | [7] 1.01 | [8] 0.993 | S. cerevisiae deletion strains, locus YGR229C, strain SMI1, stronger effect = lower value 1.02 | [4] 0.998 | S. cerevisiae deletion strains, locus YNL128W, strain TEP1, stronger effect = lower value 1.02 | [9] 1 | [10] 1.01 | [11] 1.01 | [12] 1.01 | S. cerevisiae deletion strains, locus YPL055C, strain LGE1, stronger effect = lower value 1 | [5] 0.997

CC(C)C1C2CCC(C2)C1N (centres undefined)
inactive: [1] 1.01 | [6] 0.976 | [2] 0.985 | [7] 1.02 | [8] 1 | S. cerevisiae deletion strains, locus YGR078C, strain PAC10, stronger effect = lower value 1.02 | S. cerevisiae deletion strains, locus YNL153C, strain GIM3, stronger effect = lower value 1.03 | [9] 1.02 | [10] 1 | [11] 1.03 | [12] 1.01

O1[As]2O[As]3O[As]1O[As](O2)O3
inactive: S. cerevisiae deletion strains, locus YHR030C, strain SLT2, stronger effect = lower value 0.959 | S. cerevisiae deletion strains, locus YHR079C, strain IRE1, stronger effect = lower value 0.974 | [3] 0.983 | S. cerevisiae deletion strains, locus YJR066W, strain TOR1, stronger effect = lower value 0.961 | S. cerevisiae deletion strains, locus YLR113W, strain HOG1, stronger effect = lower value 1.05 | S. cerevisiae deletion strains, locus YNL183C, strain NPR1, stronger effect = lower value 0.927 | S. cerevisiae deletion strains, locus YOR231W, strain MKK1, stronger effect = lower value 0.973 | S. cerevisiae deletion strains, locus YPL256C, strain CLN2, stronger effect = lower value 0.98
